# KDM5B inhibitor – KDM5B demethylase inhibition | Potency, µM (highest dose often 57.7 µM), most hits filed as inhibitors | AID 1347165 | KDM5B demethylase, FDH-coupled NADH fluorescence (FDH is formaldehyde dehydrogenase) | Q9UGL1 | 220,000 tested, 2.6% active; active = well fitted inhibition curve with a large enough effect; also: 0% is about no effect; nearly all actives have a fitted effect of over 70% in size
# Target sequence (Q9UGL1 whole entry, looked up): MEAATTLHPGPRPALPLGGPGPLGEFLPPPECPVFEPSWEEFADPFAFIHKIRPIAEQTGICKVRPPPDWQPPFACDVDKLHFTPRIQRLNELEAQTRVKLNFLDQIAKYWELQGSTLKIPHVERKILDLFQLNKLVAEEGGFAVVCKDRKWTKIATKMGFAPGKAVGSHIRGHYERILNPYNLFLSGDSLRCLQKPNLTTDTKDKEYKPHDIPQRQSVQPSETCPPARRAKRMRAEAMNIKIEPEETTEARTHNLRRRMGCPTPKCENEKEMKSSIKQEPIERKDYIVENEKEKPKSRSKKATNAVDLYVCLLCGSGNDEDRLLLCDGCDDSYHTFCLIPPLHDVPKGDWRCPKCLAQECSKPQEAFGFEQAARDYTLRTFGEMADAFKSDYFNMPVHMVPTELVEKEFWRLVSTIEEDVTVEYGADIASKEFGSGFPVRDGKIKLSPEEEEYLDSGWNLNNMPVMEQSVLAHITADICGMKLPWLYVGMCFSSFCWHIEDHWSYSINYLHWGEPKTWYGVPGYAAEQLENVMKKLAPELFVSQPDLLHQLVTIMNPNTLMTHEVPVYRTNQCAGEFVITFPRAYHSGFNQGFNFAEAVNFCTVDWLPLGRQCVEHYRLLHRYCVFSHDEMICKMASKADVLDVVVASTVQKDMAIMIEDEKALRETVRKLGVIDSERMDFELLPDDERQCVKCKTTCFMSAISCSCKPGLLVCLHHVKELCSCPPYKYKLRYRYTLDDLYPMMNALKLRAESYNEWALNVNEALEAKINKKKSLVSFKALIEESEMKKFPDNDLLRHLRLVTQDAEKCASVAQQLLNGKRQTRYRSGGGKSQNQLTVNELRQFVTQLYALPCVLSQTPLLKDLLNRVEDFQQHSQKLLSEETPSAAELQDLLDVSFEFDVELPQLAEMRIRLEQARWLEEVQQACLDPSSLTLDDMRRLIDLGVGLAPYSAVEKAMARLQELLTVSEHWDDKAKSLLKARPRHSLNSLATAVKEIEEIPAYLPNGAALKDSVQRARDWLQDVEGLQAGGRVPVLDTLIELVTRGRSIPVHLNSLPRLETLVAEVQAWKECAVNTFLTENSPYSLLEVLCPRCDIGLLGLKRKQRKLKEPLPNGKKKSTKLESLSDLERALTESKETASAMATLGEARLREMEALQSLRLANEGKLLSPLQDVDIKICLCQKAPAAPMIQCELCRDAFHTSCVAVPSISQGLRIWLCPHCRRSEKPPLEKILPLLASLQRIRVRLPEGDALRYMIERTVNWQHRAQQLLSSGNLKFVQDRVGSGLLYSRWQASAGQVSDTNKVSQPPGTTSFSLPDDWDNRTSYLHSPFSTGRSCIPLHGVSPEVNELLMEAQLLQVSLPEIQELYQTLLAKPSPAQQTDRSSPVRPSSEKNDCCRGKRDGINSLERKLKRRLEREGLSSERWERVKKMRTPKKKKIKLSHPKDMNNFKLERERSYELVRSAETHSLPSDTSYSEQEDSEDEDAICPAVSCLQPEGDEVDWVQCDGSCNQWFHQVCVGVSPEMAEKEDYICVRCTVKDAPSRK
#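 Inhibition is measured as reduced NADH fluorescence generation from FDH coupling to formaldehyde release. Truncated KDM5BΔAP at 200 nM final acts on H3K4me3 peptide (12.5 µM in substrate mix) in pH 7.5 HEPES buffer with Tween-20, 30 min, room temperature.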
# An asterisk follows results filed as active; i = inactive. Many of the other results were omitted from the sample, so hits are more common in it than they were. Potency is read from the fitted curve at half-maximal effect.
SMILES,KDM5B inhibitor
O=C(NCCc1cnc[nH]1)c1ccc2nc(-c3ccc(F)cc3)cn2c1,31.6µM*
CCc1cccc(C)c1NC(=O)CCn1c(=O)n(CC)c2ccccc21,i
O=C(NC1CC2CCC1C2)c1ccccc1Cl (centres undefined),i
O=C(O)C[C@@H]1CCN(C(=O)c2cccs2)C[C@@H]1CCN1CCN(c2ccccn2)CC1,i
COc1ccc(-n2nnnc2C(C)(C)Nc2ccc(C)cc2)cc1OC,i
COc1cccc(Cl)c1-c1nccc2c(=O)cc(N(C)C)oc12,i
COc1ccc(S(=O)(=O)NCCO)cc1C,i
O=C(C1CCCCC1)N1CCC(c2nc3ccccc3o2)CC1,i
Cc1cccc(-c2nc(CCN(C)S(=O)(=O)c3cccc4nsnc34)no2)c1,i
c1csc(CNCCCn2ccnc2)c1,i
COc1cc2c(cc1OC)C(C[C@H]1CN(S(=O)(=O)c3cccs3)CC[C@H]1CC(=O)O)=NCC2,28.2µM*
COc1ccc(OC)c(C(O)Cn2ccn3nc(-c4cccs4)cc3c2=O)c1 (centres undefined),i
COc1ccc(CNC(=O)c2cc3c(=O)[nH]c(C)cn3n2)c(OC)c1,i
O=C(O)[C@H]1C[C@@H](C(=O)NCc2ccccn2)CN(CC2CC2)C1,i
O=C(Cn1ncn2nc(-c3cccs3)cc2c1=O)NCc1ccc(Cl)cc1,i
COc1ccccc1-n1ccnc1SCC(=O)Nc1nc(C)cs1,i
CCc1ccc(C(=O)NC2CCN(c3cc(-c4ccc(OC)cc4)[nH]n3)CC2)cc1,i
Nc1nc(COc2ccccc2C(=O)NCc2ccccc2)nc(Nc2ccc(F)cc2)n1,i
CC(C)n1ncc2c(C(=O)Nc3ccc(Br)cc3F)c3c(nc21)CCC3,i
O=C(Nc1ccccc1)c1ccc(Cn2ccn3nc4c(c3c2=O)CCCC4)cc1,22.4µM*
COc1ccc(C(=O)N[C@@H]2CN(S(C)(=O)=O)C[C@H]2CN(C)C)c(C)c1,i
Cc1c(CN(C)CC2(O)CCCN(Cc3ccc(C(C)C)cc3)C2=O)cnn1C (centres undefined),i
CC(C)(C)CC(=O)N[C@H]1C[C@H]2C(=O)Nc3ccccc3C(=O)N2C1,i
Cn1cc(-c2cc(-c3cnn(C)c3)[nH]n2)cn1,i
COc1ccc(CNC(=O)c2cn3ccnc(-c4ccccc4)c3n2)cc1OC,i
SMILES,KDM5B inhibitor
CCc1oc2ccccc2c1/C=C/C(=O)NC1CCCC1,i
Cc1cc(C(=O)NCc2cccs2)c2c(C3CCCN3)noc2n1 (centres undefined),i
CCC(C)NC(=O)Cc1ccc2c(c1)CCCC2 (centres undefined),i
CCOc1ccc(/C=C/c2nc(C#N)c(NCc3ccc(C)cc3)o2)cc1,i
O=C1NCCCCCCN(Cc2ccncc2)[C@@H]2CN(S(=O)(=O)Cc3ccccc3)CC[C@H]12,i
COc1ccc(-c2nc(C(C)C)nc3c2CCN(C(C)=O)CC3)cc1,i
CCc1nc(CN2CCN(c3ccc(C(F)(F)F)cn3)CC2)c(C)[nH]1,i
COCCNC(=O)[C@@H]1C[C@H](Oc2ccccc2)CN1C(=O)c1cccn1C,i
Cc1cc(OCCn2c(CNC=O)nc3ccccc32)ccc1Cl,i
CCCC[N+](C)(CC#Cc1ccc(C#CC[N+](C)(CCCC)CCCC)cc1)CCCC,i
COc1ccccc1N(CCC#N)C(=O)CN(C)CC(=O)Nc1ccccc1Cl,i
Cc1ccc(-c2ccc3nnc(CNC(=O)COc4ccccc4)n3n2)cc1,35.5µM*
Cc1ccnc(NC(=O)C2c3ccccc3C(=O)N(CC(C)C)C23CCCC3)c1 (centres undefined),22.4µM*
CN(C)C(=O)c1cc(-c2ccc(S(C)(=O)=O)cc2)c2cnn(C)c2n1,79.4µM*
CNC(=O)[C@@H]1CN(S(=O)(=O)c2cccnc2)C[C@H]1C1CCN(C)CC1,i
Cc1cc(C(=O)Cn2c(Cl)nc3c2c(=O)n(C)c(=O)n3C)c(C)n1CC(F)(F)F,i
COCCN1C(=O)c2ccccc2C(C(=O)NCc2ccccc2)C12CCCC2 (centres undefined),i
Cc1ccc(C)c(NC(=O)CN(C)C(=O)c2cccc(S(=O)(=O)NCC3CCCO3)c2)c1 (centres undefined),i
Nc1ncc(-c2ccccc2)c(-c2ccc(OCc3ccccc3F)cc2O)n1,i
CCOc1cc(C(=O)OCC(=O)Nc2ccc(F)c(Cl)c2)ccc1OCC(=O)N1CCCCC1,i
CC1=CC(=O)C2(CCCCC2)NC1,i
CCCNC(=O)C(C)(C)Oc1nn(Cc2ccccc2)c2ccc(COC)cc12,31.6µM*
COc1ccc(CN[C@H]2C[C@@H](Cc3cc(CN(C)c4ccccc4)on3)C2(C)C)cc1,i
COCCN1CCNc2cc(Nc3cccc(N(C)C)c3)ncc2C1,35.5µM*
Cc1cccc(-c2cc(C(=O)NCc3ccccn3)c3ccccc3n2)c1,i
SMILES,KDM5B inhibitor
O=C(c1ccccc1Cl)N1CCN(c2nc3ncccc3o2)CC1,20µM*
COc1ccc(Cl)cc1C(=O)NC1CCN(c2cc(-c3cccs3)[nH]n2)CC1,i
CN(CC(=O)N(C)c1ccccc1C(=O)NCc1ccco1)Cc1nc2ccccc2s1,i
COc1ccc(C)cc1CNCc1ccco1,i
N#CC1(NC(=O)CSC2=Nc3ccccc3CS2)CCCCC1,i
Cc1n[nH]c(C)c1CN1CCC2(CC1)CCN(C1CCOCC1)CC2CO (centres undefined),i
O=C(NCc1nnc2c(-c3nc(C4CC4)no3)cccn12)c1cc(F)ccc1Cl,28.2µM*
O=S(=O)(Nc1nc2ccccc2nc1Nc1ccc(Br)cc1)c1cccs1,i
O=C(Nc1cccc2ccccc12)c1cc(F)c(F)cc1Cl,i
CN(C)C[C@@H]1CN(Cc2ccccc2)C[C@H]1NC(=O)c1ccncc1,i
N[C@@H]1CC[C@@H]1NC(=O)c1ccccc1-c1nc(-c2ccccc2)no1,i
Cc1cc(C(=O)N[C@H](C)c2c(-c3ccc(Cl)cc3)noc2C(=O)O)c(C)o1,28.2µM*
COc1ccc(C(=O)Nc2ccc(-c3nnc4n3CCCC4)cc2)cn1,i
Fc1ccc(-c2noc([C@@H]3Cc4nc[nH]c4CN3Cc3cc4ccccc4o3)n2)cc1Cl,28.2µM*
CC(C)NC(=O)C(=O)NCCc1c[nH]c2ccccc12,i
O=C(COC(=O)c1ccccc1I)c1ccc([N+](=O)[O-])cc1,i
CC(C)NC(=O)C[C@@H]1CCNC[C@@H]1Cc1cc(-c2ccc(C(C)(C)C)cc2)on1,i
COC(=O)c1cccc(C(=O)NCC2CCCCC2)c1,i
COCCC1(C(=O)O)CCN(c2ccnc3c(C(F)(F)F)cccc23)CC1,i
COCCNC(=O)C1(C)CCc2cnc(Nc3ccccc3)nc21 (centres undefined),i
N#Cc1ccc(CN2CCn3c(nnc3-c3ccc(Cl)cc3)C2)cc1,i

# Bioassay records deposited in PubChem BioAssay by National Center for Advancing Translational Sciences (NCATS).
